In all, about 16,000 compounds went through this assay and about 2,600 (16%) were called active. Another 20% or so got no clear call; they are omitted. A selection follows. Values without a mark were called inactive. Calls follow the shape of the dose curve; as a rule, active = well fitted curve in the direction sought with a large enough effect; inconclusive = small, poorly fitted or top-dose-only effect, or effect the other way; inactive = no such curve, though single readings can be large or run the other way.

In general, AC50 refers to the concentration at which the activity in the assay is half-maximal.
% is scaled to controls: 0 for no effect and ±100 for the full control effect.

In this experiment the target is Cytochrome P450 2D6 (Homo sapiens) (UniProt P10635). The experiment is described as follows: Cytochrome panel assay with activity outcomes. The settings on record: recombinant CYP, pro-luciferin dealkylation, luminescence, p450-cyp2d6; series mostly up to 57.1 µM.
Chain of Cytochrome P450 2D6 (Homo sapiens) (P10635 whole entry, looked up): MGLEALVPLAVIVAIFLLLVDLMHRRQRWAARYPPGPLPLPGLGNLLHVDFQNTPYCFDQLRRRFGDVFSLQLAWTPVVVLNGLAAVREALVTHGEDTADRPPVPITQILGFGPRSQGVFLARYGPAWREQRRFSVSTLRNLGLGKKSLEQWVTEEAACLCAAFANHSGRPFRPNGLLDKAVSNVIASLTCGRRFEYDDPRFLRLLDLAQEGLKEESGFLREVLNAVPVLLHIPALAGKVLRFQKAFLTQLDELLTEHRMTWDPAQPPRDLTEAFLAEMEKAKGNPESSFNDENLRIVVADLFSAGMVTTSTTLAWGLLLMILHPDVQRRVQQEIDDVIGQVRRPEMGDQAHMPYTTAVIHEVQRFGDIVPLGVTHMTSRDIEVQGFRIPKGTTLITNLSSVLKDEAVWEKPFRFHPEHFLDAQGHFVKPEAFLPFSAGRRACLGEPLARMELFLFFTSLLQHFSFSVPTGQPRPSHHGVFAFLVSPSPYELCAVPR
As to `O=C(c1cnccn1)N1CCC2(CCN(Cc3nccs3)CC2)CC1`, the AC50 result is “inactive”.

Turning to `C=C[C@@]1(C)CC(=O)[C@@]2(O)[C@@]3(C)[C@@H](O)CCC(C)(C)[C@@H]3[C@H](O)[C@H](OC(C)=O)[C@@]2(C)O1`, the AC50 result was “inactive”. The same measure, in the same setting: the entry for `Cc1cnc(CNc2ccnc(-c3ccccc3Cl)n2)cn1` is “inactive”. Still for that read-out and setting: the entry for `CN1CCN(c2ncnc3ccc(-c4cccc(NS(C)(=O)=O)c4)cc23)CC1` is “inactive”. Same read-out and setting: the figure for `O=C(NCCCN1CCC(Cc2ccccc2)CC1)C1CCN(S(=O)(=O)N2CCOCC2)CC1` is 12.6 µM (active). On to `CCCN(CCC)C(=O)[C@@H](CCC(=O)O)NC(=O)c1ccccc1`, for which the AC50 entry was “inactive”. Same read-out and setting: next, `Cn1c(CCC(=O)Nc2ccc(N3CCOCC3)cc2)nc(=O)c2ccccc21`: “inactive”; `COc1ccc(S(=O)(=O)N(CCc2ccccc2)CC(=O)N2CCOCC2)cc1`: “inactive”. Same read-out and setting: next, `CSC1(SC2=NCCN2)SC2(NCCN2)S1`: 3.98 µM (active). On the same count and under the same terms, the entry for `C=CCNC(=O)c1csc(-c2ccccc2)n1` is “inactive”. Regarding `COc1ccc(C2=NOC(C(=O)NCCN3CCOCC3)C2)cc1` (centres undefined), the AC50 entry is “inactive”.

For the compound `CC(C)CC(=O)Nc1ccc2c(c1)oc1ccccc12`, the AC50 entry is “inactive”. As for `C=C1C(=O)O[C@@H]2[C@@H]1CC/C(C)=C\CC[C@@]1(C)O[C@H]21`, the AC50 result is “inactive”.

For `CC(C)NC(=O)N1CCC2(CC1)CCN(C(=O)c1cc(C(F)(F)F)cc(C(F)(F)F)c1)CC2`, the AC50 result is “inactive”. On the same count and under the same terms, next, `CS(=O)(=O)Nc1cccc(-c2nc(N3CCNCC3)c3ccccc3n2)c1`: 10 µM (active); `CC(NC(=O)c1ccccc1)c1nc2ccccc2n1Cc1ccccc1F` (centres undefined): 14.1 µM (active); `O=C1NCCCC1C(=O)Nc1ccccc1C(F)(F)F` (centres undefined): “inactive”.

In the case of `CCCCOc1ccc(OC(=O)c2cccnc2)cc1`, the AC50 entry is “inactive”. Same read-out and setting: next, `O=c1c(-c2ccc(F)cc2)nc2cnc(Nc3ccccc3)nc2n1Cc1cccs1`: “inactive”. In the case of `O=C(CCCCC(=O)Nc1c(I)cc(I)c(C(=O)O)c1I)Nc1c(I)cc(I)c(C(=O)O)c1I`, the activity, negative = inhibition was -0.733% [at 25.6 µM]. Take `CCCC(=O)NC(Nc1ccccc1F)C(Cl)(Cl)Cl` (centres undefined): the AC50 result is “inactive”. The same measure, in the same setting: the figure for `Cc1oc(-c2ccccc2F)nc1CSCC(=O)NCc1ccc2c(c1)OCO2` is 2.24 µM (active); for `CNC[C@H](O)[C@H](O)[C@H](O)[C@H](O)CO` it is “inactive”; for `Cc1ccc(C)n1CCN1CCN(CC(=O)Nc2cc(C(F)(F)F)ccc2Cl)CC1` it is 11.2 µM (active). In the case of `O=C(N/N=C/c1ccc(OCc2ccccc2)cc1)c1cccs1`, the AC50 result was “inactive”. As to `Cn1c(N)c(C(=O)CSc2ccc3c(c2)OCCO3)c(=O)n(C)c1=O`, the AC50 entry is “inactive”. Same read-out and setting: the entry for `CCc1cc(C(=O)OC)c(NC(=O)CCCC(=O)O)s1` is “inactive”; for `CC1(C)Cc2c(C#N)c(SCc3ccccc3)nc(N3CCOCC3)c2CO1` it is “inactive”. As for `C[N+]1(C)C[C@@H](O)C[C@@H]1C(=O)[O-]`, the AC50 result is “inactive”. Still for that read-out and setting: the entry for `COCC(=O)N1CCC2(CCCN(C(=O)Nc3ccc(OC)cc3)C2)CC1` is “inactive”. Still for that read-out and setting: next, `O=C(Oc1ccccc1)N1CCC2(CC1)CCN(c1ncccn1)CC2`: “inactive”; `COc1ccccc1C(=O)N1CCN(c2ccccn2)CC1`: “inactive”. As for `Cn1cccc1C(=O)N1CCC2(CCCN(c3ccccc3)C2)CC1`, the AC50 result was “inactive”. Same read-out and setting: the entry for `Cc1ccc(-c2ccc(/C=N/N3C(=O)C4C5C=CC(C6CC56)C4C3=O)o2)c([N+](=O)[O-])c1` (centres undefined) is “inactive”; for `CC(C)c1ccc(N2C(=O)CC(Sc3nc4ccccc4o3)C2=O)cc1` (centres undefined) it is “inactive”; for `O=C(Nc1cccc(NC(=O)N2CCN(c3ccccc3)CC2)c1)N1CCN(c2ccccc2)CC1` it is “inactive”. On the same count and under the same terms, next, `COc1ccc(NC(=O)c2cccs2)c([N+](=O)[O-])c1`: “inactive”. The same measure, in the same setting: next, `CCN(CC)CCN1C(=O)C(=O)/C(=C(/O)c2ccc(OC)cc2)C1c1cccs1` (centres undefined): 14.1 µM (active).

Turning to `COCC(=O)N1CCC2(CC1)CCN(C(c1ccccc1)c1ccccc1)CC2`, the concentration at half-maximal activity (AC50) was 12.6 µM (active). The same measure, in the same setting: next, `Cc1c(C)n(C(=O)CN2CCC(C)CC2)c2ccccc12`: 3.16 µM (active); `Nc1nc(Nc2ccccc2)nc2c1ncn2[C@@H]1O[C@@H](CO)[C@H](O)[C@@H]1O`: “inactive”. The same measure, in the same setting: next, `Cn1c(C(=O)N2COCC2(C)C)cc2c(=O)n3ccccc3nc21`: “inactive”. Still for that read-out and setting: next, `CC[C@](N)(CCC(=O)O)C(=O)O`: “inactive”.

Regarding `CCn1c(SCc2ccc(C#N)cc2)nnc1-c1ccc(S(=O)(=O)N2CCCCC2)cc1`, the AC50 entry was “inactive”. Still for that read-out and setting: the entry for `Cn1nc(C(F)(F)F)c(/C=N/OCc2c(Cl)cccc2Cl)c1Cl` is “inactive”; for `CC1(C)CC(NC(=O)c2ccc3c(c2)OCO3)CC(C)(C)N1` it is “inactive”.

For the compound `CC(C)(C)c1cc(Br)c(O)c(CN(Cc2cc(C(C)(C)C)cc(Br)c2O)C2CCCCC2)c1`, the AC50 is 0.2 µM (active). Same read-out and setting: the figure for `Cc1cccc(Nc2cc(Cl)nc(SCC(=O)O)n2)c1C` is 3.16 µM (active). As to `COC(=O)C/C=C\[C@H](C)[C@H](CO)NS(=O)(=O)c1ccc(C)cc1`, the activity, negative = inhibition was -10.6% [at 11.4 µM]. Turning to `CCN1CCN(c2nc(C)c3c(n2)CCCC3=O)CC1`, the AC50 result was “inactive”.

As to `COc1ccc2oc(=O)c(NC(=O)C3CCCCC3)cc2c1`, the AC50 entry is “inactive”.

`CCOC(=O)N/N=C1/C[C@@H](O)[C@@H](O)[C@@H]2[C@@H]3C(=O)N(c4cccc(Oc5ccccc5)c4)C(=O)[C@H]3CC[C@@H]12`: the activity, negative = inhibition was 4.14% [at 11.4 µM]. For `Cc1ccccc1-c1nc(-n2ccnc2)c2ccccc2n1`, the AC50 was 15.8 µM (active). For `Nc1nc(N)c2[nH]cnc2n1` (tested in a mixture with another compound), the activity, negative = inhibition is -4.07% [at 11.4 µM]. Turning to `CN(C(=O)Cn1nnc(-c2cccc(C(F)(F)F)c2)n1)C1CCCCC1`, the AC50 result is “inactive”. For the compound `CCCc1nc2sc3ccccc3c(=O)c2c(=O)n1CCOC`, the AC50 entry was “inactive”. Consider `CC(C)C(NC(=O)C1CCCCC1)C(=O)NCc1ccccn1` (centres undefined), for which the AC50 result was “inactive”. Still for that read-out and setting: the entry for `Cc1ccc(NC(=O)Nc2nc(-c3ccc(C)s3)cs2)cc1` is “inactive”. Turning to `Cn1c(C(=O)O)c(CC(=O)NCc2cccnc2)c2ccccc21`, the AC50 result was “inactive”. On the same count and under the same terms, next, `CCCCn1cnc2c(c(CC#N)nn2-c2ccccc2)c1=N`: 0.398 µM (active); `Cc1cc(NCCO)c2ccccc2n1`: “inactive”; `Cc1cc(C)cc(C(=O)N(NC(=O)Nc2ccc(Cl)cc2)C(C)(C)C)c1`: “inactive”.

As to `N#Cc1cc2nc(O)c(O)nc2cc1[N+](=O)[O-]`, the AC50 entry was “inactive”. The same measure, in the same setting: next, `CN(C)c1ncc2nc(-c3cccs3)c(=O)n(Cc3cccs3)c2n1`: “inactive”.

The values are drawn from PubChem BioAssay AID1851 (National Center for Advancing Translational Sciences (NCATS), 2009).
